Measurements from the supplement of paper PMC9844399.
Structures can show the parent of a compound that is named as a salt.

system: HeLa; experiment: MALAT1 nuclear FISH intensity, robust Z-score vs DMSO; higher = more nuclear MALAT1 lncRNA, active = -3 or less; conditions: 10 µM; 6 h
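Also: High-content confocal imaging of branched-DNA amplified FISH in 384-well plates, Hoechst-defined nuclei, score is well value minus plate DMSO median over DMSO robust SD, four wells per compound.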

SMILES | MALAT1 nuclear FISH intensity
CCCC1O[C@@H]2C[C@H]3[C@@H]4CCC5=CC(=O)C=C[C@]5(C)[C@H]4[C@@H](O)C[C@]3(C)[C@]2(C(=O)CO)O1 (stereo partly specified) [Budesonide] | 1.13 (inactive)
Nc1nc(Cl)nc2c1ncn2[C@H]1C[C@H](O)[C@@H](CO)O1 [Cladribine] | 0.999 (inactive)
COc1ccnc(C[S+]([O-])c2nc3cc(OC(F)F)ccc3[nH]2)c1OC (stereo unspecified) [Pantoprazole] | 1.09 (inactive)
NCC[C@H](O)C(=O)N[C@@H]1C[C@H](N)[C@@H](O[C@H]2O[C@H](CN)[C@@H](O)[C@H](O)[C@H]2O)[C@H](O)[C@H]1O[C@H]1O[C@H](CO)[C@@H](O)[C@H](N)[C@H]1O [Amikacin Disulfate] | -0.653 (inactive)
O=C(O)CCNC(=O)c1ccc(/N=N/c2ccc(O)c(C(=O)O)c2)cc1 [Balsalazide] | -0.579 (inactive)
CC(C)(S)[C@@H](N)C(=O)O [Penicillamine (D-Penicillamine)] | 0.684 (inactive)
Cc1cccc(CN2CCN(C(c3ccccc3)c3ccc(Cl)cc3)CC2)c1 (stereo unspecified) [Meclizine Dihydrochloride] | 2.28 (inactive)
Clc1ccc2c(c1)C(N1CCNCC1)=Nc1ccccc1O2 [Amoxapine] | 0.666 (inactive)
CCC(C)SSc1ncc[nH]1 (stereo unspecified) | -0.901 (inactive)
O=C1Cc2cc(CCN3CCN(c4nsc5ccccc45)CC3)c(Cl)cc2N1 [Ziprasidone] | 0.361 (inactive)
CC(C)(C(=O)NCC(F)(F)C(F)(F)F)C(=O)N[C@@H]1C(=O)Nc2ccccc2-c2ccccc21 | -1.46 (inactive)
